In ChEMBL document CHEMBL4513141, “CO-ADD screening of NIH (USA) - Clinical Collection” (2021):
“And” between values parts separate entries of the source, which are not always exact repeats. Equal entries are not always repeated. Potency and affinity values are given separately.

Legend:
Staphylococcus aureus = details: Concentration 20 uM, ASSAY_TEST Inhibition of Bacterial Growth, detection method Absorption (OD600), MEDIA CAMHB, plate type 384well, NBS, CORNING #3640, time 18 hr
Escherichia coli = details: Concentration 20 uM, ASSAY_TEST Inhibition of Bacterial Growth, detection method Absorption (OD600), MEDIA CAMHB, plate type 384well, NBS, CORNING #3640, time 18 hr

Row | SMILES | Inhibition (Staphylococcus aureus) | Inhibition (Escherichia coli) | Inhibition (Staphylococcus aureus; 20 µM) | Inhibition (Escherichia coli; 20 µM)
1 | CN1CCN(CC/C=C2/c3ccccc3Sc3ccc(S(=O)(=O)N(C)C)cc32)CC1 [THIOTHIXENE] | 8.53% | 3.6% | – | –
2 | COc1ccnc(C[S+]([O-])c2nc3cc(OC(F)F)ccc3[n-]2)c1OC.O.[Na+] (stereo unspecified) [PANTOPRAZOLE SODIUM] | 15.25% | 1.53% | – | –
3 | CC(CCc1ccccc1)NCC(O)c1ccc(O)c(C(N)=O)c1.Cl (stereo unspecified) [LABETALOL HYDROCHLORIDE] | 13.4% | 1.62% | – | –
4 | CCCc1nc(C(C)(C)O)c(C(=O)OCc2oc(=O)oc2C)n1Cc1ccc(-c2ccccc2-c2nnn[nH]2)cc1 [OLMESARTAN MEDOXOMIL] | 10.76% | -6.4% | – | –
5 | CC(C)(C)NCC(O)c1ccc(O)c(CO)c1.CC(C)(C)NCC(O)c1ccc(O)c(CO)c1.O=S(=O)(O)O (stereo unspecified) [ALBUTEROL SULFATE] | 8.55% | 5.03% | – | –
6 | OCCN1CCN(CCCN2c3ccccc3Sc3ccc(Cl)cc32)CC1 [PERPHENAZINE] | 23.21% | 4.38% | – | –
7 | Oc1ncc(F)cn1 | 12.62% | 10.23% | – | –
8 | CC[N+](C)(CC)CCOC(=O)C(O)(c1ccccc1)C1CCCCC1.[Br-] (stereo unspecified) [OXYPHENONIUM BROMIDE] | 12.65% | 3.27% | – | –
9 | CCCCNC(=O)NS(=O)(=O)c1ccc(C)cc1 [TOLBUTAMIDE] | 4.92% | 0.97% | – | –
10 | COc1nc(C)nc(Cl)c1NC1=NCCN1.Cl [MOXONIDINE HYDROCHLORIDE] | -14.16% | 3.63% | – | –
11 | O=C(O)COCCN1CCN([C@H](c2ccccc2)c2ccc(Cl)cc2)CC1 [LEVOCETIRIZINE] | 11.65% | 5.57% | – | –
12 | O=c1c(O[C@@H]2O[C@H](CO)[C@H](O)[C@H](O)[C@H]2O)c(-c2ccc(O)c(O)c2)oc2cc(O)cc(O)c12 [HYPEROSIDE] | 7.34% | 3.89% | – | –
13 | NC(=O)c1cccnc1 [NIACINAMIDE] | 11.51% | 3.02% | – | –
14 | CC1CCN(CCCC(=O)c2ccc(F)cc2)CC1.Cl | 4.4% | 6.76% | – | –
15 | COc1cc(/C=C/c2ccc(O)cc2)cc(OC)c1 [PTEROSTILBENE] | 13.68% | 1.16% | – | –
16 | CC(C)NCC(O)c1cc(O)cc(O)c1 (stereo unspecified) [METAPROTERENOL] | -6.69% | -6.08% | – | –
17 | Nc1nc(Cl)nc2c1ncn2[C@H]1C[C@H](O)[C@@H](CO)O1 [CLADRIBINE] | 6.87% | 14.09% | – | –
18 | CN(C)C(=O)Oc1ccc[n+](C)c1.[Br-] [PYRIDOSTIGMINE BROMIDE] | 10.54% | -0.78% | – | –
19 | Cc1ccc(N(CC2=NCCN2)c2cccc(O)c2)cc1 [PHENTOLAMINE] | 2.09% | -2.29% | – | –
20 | Cl.O=c1n(CCCN2CCN(c3cccc(Cl)c3)CC2)nc2ccccn12 [TRAZODONE HYDROCHLORIDE] | 11.44% | 0.18% | – | –
21 | CC(C)(C(=O)c1cccnc1)c1cccnc1 [METYRAPONE] | 4.18% | 6.34% | – | –
22 | Cc1cc2c(s1)Nc1ccccc1N=C2N1CCN(C)CC1 [OLANZAPINE] | 9.67% | 0.45% | – | –
23 | C[C@@H]1C[C@H]2[C@@H]3CCC4=CC(=O)C=C[C@]4(C)[C@@]3(F)[C@@H](O)C[C@]2(C)[C@@]1(O)C(=O)CO [DEXAMETHASONE] | – | – | -14.23% and -13.77% | 5.83% and 4.46%
24 | Cl.O.OC[C@H]1O[C@@H](n2cnc3c(N[C@H]4CCC[C@@H]4O)ncnc32)[C@@H](O)C1O (stereo partly specified) | 7.67% | 1.98% | – | –

Row | SMILES | Inhibition (Staphylococcus aureus) | Inhibition (Escherichia coli) | Inhibition (Staphylococcus aureus; 20 µM) | Inhibition (Escherichia coli; 20 µM)
25 | CCCCNc1cc(C(=O)O)cc(S(N)(=O)=O)c1Oc1ccccc1 [BUMETANIDE] | 10.97% | 5.78% | – | –
26 | COC(=O)C1=C(C)NC(C)=C(C(=O)OCC(C)C)C1c1ccccc1[N+](=O)[O-] (stereo unspecified) [NISOLDIPINE] | 10.19% | 14.24% | – | –
27 | O=C(O[C@H]1[C@H](Oc2ccccc2COC(=O)C2(O)C=CCCC2=O)O[C@H](CO)[C@@H](O)[C@@H]1O)c1ccccc1 (stereo partly specified) [TREMULACIN] | 15.86% | 0.23% | – | –
28 | Cc1nc(=O)c2cc(CN(C)c3ccc(C(=O)N[C@@H](CCC(=O)O)C(=O)O)s3)ccc2[nH]1 [RALTITREXED] | 9.09% | 2.78% | – | –
29 | Cl.Clc1ccc2nsnc2c1NC1=NCCN1 [TIZANIDINE HYDROCHLORIDE] | -18.93% | 6.6% | – | –
30 | CC(Cc1ccc(O)c(O)c1)(NN)C(=O)O.O (stereo unspecified) | 16.15% | 3.56% | – | –
31 | CC(=O)OCC(=O)NCCCOc1cccc(CN2CCCCC2)c1.Cl [ROXATIDINE ACETATE HYDROCHLORIDE] | 9.98% | 5.49% | – | –
32 | CN(C)CCCSc1ccccc1NC(=O)/C=C/c1ccccc1.Cl.O | 14.82% | 3.24% | – | –
33 | COc1cc([C@@H]2c3cc4c(cc3[C@@H](O[C@@H]3O[C@@H]5CO[C@@H](C)O[C@H]5[C@H](O)[C@H]3O)[C@H]3COC(=O)[C@H]23)OCO4)cc(OC)c1O [ETOPOSIDE] | 14.84% | -0.07% | – | –
34 | O=C([O-])c1cc(=O)c2c(OCC(O)COc3cccc4oc(C(=O)[O-])cc(=O)c34)cccc2o1.[Na+].[Na+] [CROMOLYN SODIUM] | 9.1% | -1.24% | – | –
35 | CCc1cccc2c3c([nH]c12)C(CC)(CC(=O)O)OCC3 (stereo unspecified) [ETODOLAC] | 5.09% | -6.35% | – | –
36 | CCOC(=O)O[C@]1(C(=O)OCCl)CC[C@H]2[C@@H]3CCC4=CC(=O)C=C[C@]4(C)[C@H]3[C@@H](O)C[C@@]21C [LOTEPREDNOL ETABONATE] | -21.62% | 4.07% | – | –
37 | COc1cc(C(=O)NC2CCCNC2)cc(OC)c1OC (stereo unspecified) [TROXIPIDE] | 21.18% | 2.83% | – | –
38 | CC(=O)OCC(=O)[C@@]1(O)CC[C@H]2[C@@H]3CCC4=CC(=O)CC[C@]4(C)[C@H]3[C@@H](O)C[C@@]21C [HYDROCORTISONE ACETATE] | 9.41% | 0.56% | – | –
39 | CCN(CC)C(=O)[C@]1(c2ccccc2)C[C@@H]1CN.Cl [1R,2S-MILNACIPRAN HYDROCHLORIDE] | 5.25% | 4.64% | – | –
40 | O=c1[nH]c(=O)n(C2CCCO2)cc1F (stereo unspecified) [TEGAFUR] | 17.75% | 8.41% | – | –
41 | CCCCCCCCCCC[C@@H](C[C@@H]1OC(=O)[C@H]1CCCCCC)OC(=O)[C@H](CC(C)C)NC=O [ORLISTAT] | 11.59% | -4.78% | – | –
42 | CCCOc1ccc(C(=O)OCCN(CC)CC)cc1N.Cl [PROPARACAINE HYDROCHLORIDE] | -1.38% | 2.71% | – | –
43 | Sc1ncnc2nc[nH]c12 [MERCAPTOPURINE ANHYDROUS] | 22.75% | 6.85% | – | –
44 | CS(=O)(=O)O.Cc1c(O)cccc1C(=O)N[C@@H](CSc1ccccc1)[C@H](O)CN1C[C@H]2CCCC[C@H]2C[C@H]1C(=O)NC(C)(C)C [NELFINAVIR MESYLATE] | 8.63% | 1.35% | – | –
45 | CO[C@H]1O[C@@H]2O[C@@]3(C)CC[C@H]4[C@H](C)CC[C@@H]([C@H]1C)[C@@]24OO3 | 8.78% | 13.66% | – | –
46 | O=C1c2c(O)cc(O)cc2O[C@H](c2ccc(O)c(O)c2)[C@H]1O [(+)-TAXIFOLIN] | 8.9% | -0.85% | – | –
47 | CC1=C(CC(=O)O)c2cc(F)ccc2/C1=C\c1ccc([S+](C)[O-])cc1 (stereo unspecified) | 2.19% | 3.68% | – | –
48 | Nc1ccn([C@@H]2O[C@H](CO)[C@@H](O)[C@@H]2O)c(=O)n1 [CYTARABINE] | 17.83% | -2.15% | – | –
